Reference: PubChem BioAssay (NCI)
About 79,000 compounds went through this panel and 15% of them were active in at least one assay; those are over-represented in the sample as a whole. No stated cut-off is given here; in the data, active means growth inhibition above about 70%; inactive means the rest.

Columns and labels:
[1] = NCI Yeast Anticancer Drug Screen. Data for the rad50 strain (AID 155);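 further: 0% = growth of vehicle-only cultures of the same strain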; conditions: S. cerevisiae rad50 strain growth inhibition; at 50.0 µM; stronger effect = higher value
How it was run: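 Cells are treated with compound, grown, and their growth is then scored against vehicle-only cultures of the same repair-deficient yeast strain.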

[2] = NCI Yeast Anticancer Drug Screen. Data for the mec2-1 strain (AID 157); conditions: S. cerevisiae mec2-1 strain, at 50.0 µM, stronger effect = higher value
How it was run: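 Cells of the genetically defined mec2-1 yeast strain are incubated with test compound. Inhibition of growth is calculated against vehicle-treated controls.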

[3] = NCI Yeast Anticancer Drug Screen. Data for the sgs1 mgt1 strain (AID 161);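 further: 0% = growth of cultures given vehicle only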; conditions: S. cerevisiae sgs1 mgt1 strain, at 50.0 µM, stronger effect = higher value
How it was run: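 Genetically altered yeast, compound exposure, growth inhibition relative to vehicle.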

[4] = NCI Yeast Anticancer Drug Screen. Data for the cln2 rad14 strain (AID 165);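 further: 0% = growth equal to vehicle treated cultures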; conditions: S. cerevisiae cln2 rad14 strain, at 50.0 µM, stronger effect = higher value
How it was run: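 The screen exposed genetically defined yeast (cln2 rad14) to test compounds and scored growth inhibition relative to vehicle-treated controls.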

[5] = NCI Yeast Anticancer Drug Screen. Data for the bub3 strain (AID 167); conditions: S. cerevisiae bub3 mutant strain, at 50.0 µM, stronger effect = higher value
How it was run: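 Part of a panel of yeast mutants defective in DNA damage repair or cell cycle regulation. Each strain is grown with compound, and inhibition is calculated relative to solvent-treated cultures.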

[6] = NCI Yeast Anticancer Drug Screen. Data for the mlh1 rad18 strain (AID 175); conditions: S. cerevisiae mlh1 rad18 strain growth inhibition; at 50.0 µM; stronger effect = higher value
How it was run: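 Compound-treated yeast growth, normalised to vehicle controls. Strain bears defined DNA repair mutations.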

Measured: growth inhibition

Cn1c(=O)c2ncn(CC3CCCCC3)c2n(C)c1=O
inactive: [1] 6.15% | [2] 11.6% | [3] 5.05% | [4] -5.9% | [5] 2.05% | [6] -4.95%

Cc1ccc(S(=O)(=O)Nn2c(O)c(C#N)c(-c3ccc(Cl)cc3)c(C#N)c2=O)cc1
inactive: [1] 1.3% | [2] 20.3% | [3] 11.2% | [4] 11.5% | [5] 15.5% | [6] 32.3%

COC(=O)c1nc(SC)[nH]c1CC(N)=O
inactive: [1] 43.5% | [2] 22.4% | [3] 20.5% | [4] -22.8% | [5] 32.7% | [6] -15.2%

CC1OC(O)CC(NC(=O)C(F)(F)F)C1O (stereo not given)
inactive: [1] 3.6% | [2] -4.35% | [3] 9.65% | [4] -21.9% | [5] -1.1% | [6] -0.1%

COc1ccc([N+](=O)[O-])c(C(OC(C)=O)OC(C)=O)c1OC(C)=O
inactive: [1] 4% | [2] 5.6% | [3] 20.2% | [4] 9% | [5] 1.15% | [6] -9.4%

ClC1C2C=CC(C2)C12OCCO2 (stereo not given)
inactive: [1] 2.35% | [2] 11.7% | [3] -1.6% | [4] 6.85% | [5] -10.7% | [6] -18.4%

CC(=O)O.Cl.NC1C([O-])OC(CO)C(O)C1O.O=C1OC(C(O)CO)C([O-])=C1[OH2+].[Cu+2] (stereo not given)
inactive: [1] 21.3% | [2] 8.3% | [3] -9.6% | [4] 5.95% | [5] 5.05% | [6] 17.2%

CCOC(=O)/C(O)=C\c1cc(Br)c(OC)cc1[N+](=O)[O-]
inactive: [1] 54.6% | [2] 49.7% | [3] 58.4% | [4] 9.6% | [5] 30.8% | [6] 64%

CN1Cc2ccccc2-c2ccccc2C1
inactive: [1] 4.35% | [2] 1.8% | [3] -5.95% | [4] -32.8% | [5] 4.7% | [6] -2%

O=C1OC(c2ccccc2)(C2(c3ccccc3)C=C(c3ccccc3)C(=O)O2)C=C1c1ccccc1 (stereo not given)
inactive: [1] 39.2% | [2] -3% | [3] 0.7% | [4] -3.8% | [5] 5.3% | [6] 3.15%

COC(=O)C1C(=O)C=C(C)C(C(=O)OC)C1c1ccccc1 (stereo not given)
inactive: [1] 7.7% | [2] -4.2% | [3] 6.15% | [4] -5.85% | [5] 12.5% | [6] 0.25%

O=C1c2ccccc2C(=O)c2c1ccc(C1C(=O)c3ccccc3C1=O)c2-c1c(C2C(=O)c3ccccc3C2=O)ccc2c1C(=O)c1ccccc1C2=O
inactive: [1] -18.4% | [2] -16.8% | [3] -35.5% | [4] -17.5% | [5] -33.1% | [6] 4.15%

COc1ccc(/C=C/C(=O)OCCC(C)C)cc1
inactive: [1] 3.7% | [2] -16.3% | [3] 3.5% | [4] 16.9% | [5] -21.2% | [6] -16.7%

CCc1cccc(CC)c1N=Cc1ccccc1O
inactive: [1] 32.8% | [2] 11% | [3] 21.6% | [4] 16.1% | [5] 10.8% | [6] 19%

CCCCCCCCCCCCCCCc1c(NC(C)(CC(C)(C)O)[P+](=O)O)c(=O)n(C)n1C (stereo not given)
inactive: [1] -52.2% | [2] -31.1% | [3] -30.9% | [4] -25.2% | [5] -33.8% | [6] -33.4%

O=C(O)/C=C(/C(=O)O)c1cccn1Cc1ccccc1
inactive: [1] 6.7% | [2] 14.2% | [3] 19.6% | [4] 17.4% | [5] 13.4% | [6] 16.4%

CC(C)(C)c1cc(-c2c3nc(c(-c4cc(C(C)(C)C)cc(C(C)(C)C)c4)c4ccc([nH]4)c(-c4cc(C(C)(C)C)cc(C(C)(C)C)c4)c4nc(c(-c5cc(C(C)(C)C)cc(C(C)(C)C)c5)c5ccc2[nH]5)C=C4)C=C3)cc(C(C)(C)C)c1
inactive: [1] 19.8% | [2] 15.4% | [3] 24.2% | [4] 23.3% | [5] 2.6% | [6] 31.2%

COc1ccc(-c2c(C(C)=O)c(-c3ccccc3)n(C3OC(COC(C)=O)C(OC(C)=O)C(OC(C)=O)C3OC(C)=O)c(=S)c2C#N)cc1 (stereo not given)
inactive: [1] -17.7% | [2] -25.9% | [3] -26.1% | [4] 7.85% | [5] 0.75% | [6] -36.2%

CCOC(=O)c1ccc(OC)c2[nH]c3c(c(=O)c12)C(=O)c1[nH]c2c(OC)ccc(C(=O)OCC)c2c(=O)c1C3=O
inactive: [1] -25.4% | [2] 15.6% | [3] -23.2% | [4] -17.9% | [5] -0.25% | [6] -25.2%

Cc1cc2ncn(C3CCCO3)c2cc1C (stereo not given)
inactive: [1] 6.35% | [2] -6.1% | [3] -14.3% | [4] 3.45% | [5] 3.7% | [6] -23.1%
